Measured values as given in PubChem BioAssay AID1159580 (chemical genetic matrix, 2015).
In all, about 5,500 compounds went through this assay and about 2,000 (36%) were called active. Roughly 18% stayed inconclusive and do not appear here. No stated cut-off is given here; in the data, active means normalized growth mostly below about 0.91 (no sharp cut-off); inconclusive means no clear call, values can overlap the other calls; inactive means mostly above about 0.92. Some of the results follow.

Experiment: chemical genetic growth profiling, strain panel (AID 1159580);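 further: tested at 20 µM; growth read once vehicle control cultures reached saturation at 30 °C; 1 = growth at the plate median or of vehicle wells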
Conditions: growth OD

Measured: normalized growth

CC(=O)OCC(=O)[C@@]1(O)CCC2C3C[C@H](C)C4=CC(=O)C=CC4(C)C3[C@@H](O)CC21C (some centres not stated)
inactive: S. cerevisiae deletion strains, locus YJR075W, strain HOC1, stronger effect = lower value 1.01 | S. cerevisiae deletion strains, locus YKL009W, strain mrt4, stronger effect = lower value 1.01 | S. cerevisiae deletion strains, locus YKL068W, stronger effect = lower value 1.02 | S. cerevisiae deletion strains, locus YKL085W, strain MDH1 (second series), stronger effect = lower value 0.995 | S. cerevisiae deletion strains, locus YKL085W, strain MDH1, stronger effect = lower value 0.995 | S. cerevisiae deletion strains, locus YKL160W, strain elf1, stronger effect = lower value 1.03 | S. cerevisiae deletion strains, locus YKL190W, strain CNB1, stronger effect = lower value 1 | S. cerevisiae deletion strains, locus YKR001C, strain vps1, stronger effect = lower value 0.997 | S. cerevisiae deletion strains, locus YKR026C, strain gcn3, stronger effect = lower value 1.01 | S. cerevisiae deletion strains, locus YKR091W, strain srl3, stronger effect = lower value 1.01 | S. cerevisiae deletion strains, locus YLL001W, strain dnm1, stronger effect = lower value 0.999 | S. cerevisiae deletion strains, locus YLL026W, stronger effect = lower value 1.01 | S. cerevisiae deletion strains, locus YLL041C, strain sdh2, stronger effect = lower value 1.01 | S. cerevisiae deletion strains, locus YLR027C, strain aat2, stronger effect = lower value 1.01 | S. cerevisiae deletion strains, locus YLR039C, strain RIC1, stronger effect = lower value 1.02 | S. cerevisiae deletion strains, locus YLR058C, strain SHM2, stronger effect = lower value 1.01 | S. cerevisiae deletion strains, locus YLR102C, strain apc9, stronger effect = lower value 1.01 | S. cerevisiae deletion strains, locus YLR113W, strain HOG1, stronger effect = lower value 1.02 | S. cerevisiae deletion strains, locus YLR221C, strain rsa3, stronger effect = lower value 0.997 | S. cerevisiae deletion strains, locus YLR258W, strain gsy2, stronger effect = lower value 1.03 | S. cerevisiae deletion strains, locus YLR262C, strain YPT6 (second series), stronger effect = lower value 1.03 | S. cerevisiae deletion strains, locus YLR262C, strain YPT6, stronger effect = lower value 1.01 | S. cerevisiae deletion strains, locus YLR268W, strain sec22, stronger effect = lower value 0.987 | S. cerevisiae deletion strains, locus YLR320W, strain mms22, stronger effect = lower value 1.01 | S. cerevisiae deletion strains, locus YLR330W, strain CHS5, stronger effect = lower value 1.01 | S. cerevisiae deletion strains, locus YLR342W, strain FKS1 (second series), stronger effect = lower value 1.03 | S. cerevisiae deletion strains, locus YLR342W, strain FKS1, stronger effect = lower value 1.02 | S. cerevisiae deletion strains, locus YLR357W, strain rsc2, stronger effect = lower value 1.03 | S. cerevisiae deletion strains, locus YLR370C, strain arc18, stronger effect = lower value 1.01 | S. cerevisiae deletion strains, locus YLR371W, strain rom2, stronger effect = lower value 1 | S. cerevisiae deletion strains, locus YLR384C, strain iki3, stronger effect = lower value 0.999 | S. cerevisiae deletion strains, locus YLR418C, strain cdc73, stronger effect = lower value 0.974 | S. cerevisiae deletion strains, locus YML016C, strain PPZ1, stronger effect = lower value 1 | S. cerevisiae deletion strains, locus YML032C, strain rad52, stronger effect = lower value 1.02 | S. cerevisiae deletion strains, locus YML120C, strain ndi1, stronger effect = lower value 1.02 | S. cerevisiae deletion strains, locus YML124C, strain tub3, stronger effect = lower value 1 | S. cerevisiae deletion strains, locus YMR058W, strain fet3, stronger effect = lower value 1.02 | S. cerevisiae deletion strains, locus YMR078C, strain ctf18, stronger effect = lower value 1 | S. cerevisiae deletion strains, locus YMR125W, strain sto1, stronger effect = lower value 1.04 | S. cerevisiae deletion strains, locus YMR129W, stronger effect = lower value 1.01 | S. cerevisiae deletion strains, locus YMR205C, strain PFK2, stronger effect = lower value 1.02 | S. cerevisiae deletion strains, locus YMR223W, strain ubp8, stronger effect = lower value 1.01 | S. cerevisiae deletion strains, locus YMR231W, strain pep5, stronger effect = lower value 1.02 | S. cerevisiae deletion strains, locus YMR263W, strain SAP30, stronger effect = lower value 1 | S. cerevisiae deletion strains, locus YMR307W, strain GAS1, stronger effect = lower value 1.03 | S. cerevisiae deletion strains, locus YNL067W, strain RPL9B, stronger effect = lower value 0.996 | S. cerevisiae deletion strains, locus YNL071W, strain lat1, stronger effect = lower value 1.01 | S. cerevisiae deletion strains, locus YNL128W, strain TEP1, stronger effect = lower value 1.01 | S. cerevisiae deletion strains, locus YNL153C, strain GIM3, stronger effect = lower value 0.998 | S. cerevisiae deletion strains, locus YNL183C, strain NPR1, stronger effect = lower value 0.962 | S. cerevisiae deletion strains, locus YNL209W, strain ssb2, stronger effect = lower value 1 | S. cerevisiae deletion strains, locus YNL233W, strain BNI4, stronger effect = lower value 1.01 | S. cerevisiae deletion strains, locus YNL248C, strain rpa49, stronger effect = lower value 1.02 | S. cerevisiae deletion strains, locus YNL250W, strain rad50, stronger effect = lower value 1 | S. cerevisiae deletion strains, locus YNL271C, strain bni1, stronger effect = lower value 1 | S. cerevisiae deletion strains, locus YNL298W, strain CLA4, stronger effect = lower value 1.01 | S. cerevisiae deletion strains, locus YNL307C, strain MCK1, stronger effect = lower value 1.01 | S. cerevisiae deletion strains, locus YNL322C, strain KRE1 (second series), stronger effect = lower value 1 | S. cerevisiae deletion strains, locus YNL322C, strain KRE1, stronger effect = lower value 1 | S. cerevisiae deletion strains, locus YNR049C, strain mso1, stronger effect = lower value 1.02 | S. cerevisiae deletion strains, locus YNR052C, strain pop2, stronger effect = lower value 1 | S. cerevisiae deletion strains, locus YOL006C, strain TOP1, stronger effect = lower value 1.01 | S. cerevisiae deletion strains, locus YOL012C, strain htz1 1.08 | S. cerevisiae deletion strains, locus YOL147C, strain pex11, stronger effect = lower value 1 | S. cerevisiae deletion strains, locus YOR001W, strain rrp6, stronger effect = lower value 0.988 | S. cerevisiae deletion strains, locus YOR061W, strain CKA2, stronger effect = lower value 1 | S. cerevisiae deletion strains, locus YOR069W, strain VPS5, stronger effect = lower value 1.01 | S. cerevisiae deletion strains, locus YOR070C, strain gyp1, stronger effect = lower value 1.02 | S. cerevisiae deletion strains, locus YOR080W, strain dia2, stronger effect = lower value 1.06 | S. cerevisiae deletion strains, locus YOR083W, strain WHI5, stronger effect = lower value 1.02 | S. cerevisiae deletion strains, locus YOR106W, strain vam3, stronger effect = lower value 1.01 | S. cerevisiae deletion strains, locus YOR136W, strain idh2, stronger effect = lower value 1.01 | S. cerevisiae deletion strains, locus YOR144C, strain elg1, stronger effect = lower value 1.01 | S. cerevisiae deletion strains, locus YOR184W, strain ser1, stronger effect = lower value 1.01 | S. cerevisiae deletion strains, locus YOR231W, strain MKK1, stronger effect = lower value 1.02 | S. cerevisiae deletion strains, locus YOR265W, strain rbl2, stronger effect = lower value 1.01 | S. cerevisiae deletion strains, locus YOR270C, strain vph1, stronger effect = lower value 0.982 | S. cerevisiae deletion strains, locus YOR290C, strain snf2, stronger effect = lower value 1.03 | S. cerevisiae deletion strains, locus YOR316C, strain cot1, stronger effect = lower value 1 | S. cerevisiae deletion strains, locus YPL051W, strain arl3, stronger effect = lower value 1.03 | S. cerevisiae deletion strains, locus YPL055C, strain LGE1, stronger effect = lower value 0.999 | S. cerevisiae deletion strains, locus YPL078C, strain atp4, stronger effect = lower value 1.03 | S. cerevisiae deletion strains, locus YPL106C, strain sse1, stronger effect = lower value 1.04 | S. cerevisiae deletion strains, locus YPL240C, strain hsp82, stronger effect = lower value 0.994 | S. cerevisiae deletion strains, locus YPL241C, strain CIN2, stronger effect = lower value 1.01 | S. cerevisiae deletion strains, locus YPL256C, strain CLN2, stronger effect = lower value 1.01 | S. cerevisiae deletion strains, locus YPR119W, strain clb2, stronger effect = lower value 1.01 | S. cerevisiae deletion strains, locus YPR141C, strain kar3, stronger effect = lower value 1.01 | S. cerevisiae deletion strains, locus YPR163C, strain tif3, stronger effect = lower value 1.01 | S. cerevisiae deletion strains, locus YPR167C, strain met16, stronger effect = lower value 0.995 | S. cerevisiae deletion strains, strain wtn01, stronger effect = lower value 1.01 | S. cerevisiae strains, strain wild type, stronger effect = lower value 1
